# Laboratory results: PubChem BioAssay (NCATS)
# Several values for one entry are separate records, joined by “and”; a condition that tells them apart may be missing. Equal values may be shown once. Inconclusive results are not listed. Activity calls are given as the source filed them. Unless noted, the call rests on the fitted dose curve; in most records, active means well fitted curve in the direction sought with a large enough effect; inconclusive means small, poorly fitted or top-dose-only effect, or another doubt; inactive means no such curve, though single readings can be large; an effect the other way counts as inactive or inconclusive.
# How the values were obtained:
# [1] = Primary qHTS for small molecule stabilizers of the endoplasmic reticulum resident proteome: Secreted ER Calcium Modulated Protein (SERCaMP) assay (AID 1508630)
# Summary of the method: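 The SH-SY5Y reporter protocol was run at 3 concentrations up to 38.3 uM (primary) or 11 concentrations (follow-up): 16 h compound, 100 nM thapsigargin for 4 h, then extracellular luciferase luminescence.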
# [2] = target: Cytochrome P450 2D6 (Homo sapiens) (UniProt P10635); assay: Cytochrome P450 family 2 subfamily D member 6 (CYP2D6) small molecule antagonists: luciferase biochemical (cell-free) qHTS assay (AID 1645840; active means well fitted curve in the direction sought with a large enough effect in the repeat runs; an effect the other way counts as inactive or inconclusive; further: nearly all actives have a fitted effect of over 55% in size; further: potency means the concentration at half of the fitted maximal effect)
# Summary of the method: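 P450-Glo CYP2D6 system: proluciferin substrate converted by enzyme to luciferin, read by luminescence proportional to activity. Enzyme-substrate mix with compound 10 min at room temperature, then NADPH regeneration 1 h before detection reagent.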
# [3] = target: Cytochrome P450 2C9 (Homo sapiens) (UniProt P11712); assay: Cytochrome P450 family 2 subfamily C member 9 (CYP2C9) small molecule antagonists: luciferase biochemical (cell-free) qHTS assay (AID 1645842; active means well fitted curve in the direction sought with a large enough effect in the repeat runs; an effect the other way counts as inactive or inconclusive; further: nearly all actives have a fitted effect of over 55% in size; further: potency means the concentration at half of the fitted maximal effect)
# Summary of the method: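 P450-Glo CYP2C9 system: proluciferin substrate with enzyme in mix containing 0.4% BSA, 10 min at room temperature, then NADPH regeneration solution added and incubated 1 h at 37C. Detection reagent stopped reaction; luminescence read after 20 min as RLU.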
# [4] = Primary qHTS for inhibitors of nuclear receptor binding SET domain protein 2 (NSD2) in an isogenic RCH-ACV NSD2 p.E1099K mutant (9B) (AID 1645876); further: potency means the concentration at half of the fitted maximal effect; nearly all actives have a fitted effect of over 70% in size
# [5] = Primary qHTS for inhibitors of nuclear receptor binding SET domain protein 2 (NSD2) in an RCH-ACV wild type WT cells (2C) (AID 1645877); further: potency means the concentration at half of the fitted maximal effect; nearly all actives have a fitted effect of over 70% in size
# Papain (Carica papaya) = Papain (Carica papaya) (UniProt P00784); assay: Primary qHTS assay for inhibitors of the protease papain (AID 1645873);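 further: papain turnover of Z-FR-AMC read as the AMC fluorescence gain over 10 min; series mostly up to about 50 µM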
# Chain of Papain (Carica papaya) (P00784 whole entry, looked up): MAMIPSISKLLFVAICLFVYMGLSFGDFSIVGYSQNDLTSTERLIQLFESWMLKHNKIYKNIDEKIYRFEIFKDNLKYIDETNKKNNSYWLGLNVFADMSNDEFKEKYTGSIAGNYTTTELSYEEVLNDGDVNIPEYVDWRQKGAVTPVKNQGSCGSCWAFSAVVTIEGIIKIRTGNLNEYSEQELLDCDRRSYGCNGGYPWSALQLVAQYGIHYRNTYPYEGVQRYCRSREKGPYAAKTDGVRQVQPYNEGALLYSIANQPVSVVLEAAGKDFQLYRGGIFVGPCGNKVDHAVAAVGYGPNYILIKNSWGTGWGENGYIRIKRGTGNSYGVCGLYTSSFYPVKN
# Chain of Cytochrome P450 2D6 (Homo sapiens) (P10635 whole entry, looked up): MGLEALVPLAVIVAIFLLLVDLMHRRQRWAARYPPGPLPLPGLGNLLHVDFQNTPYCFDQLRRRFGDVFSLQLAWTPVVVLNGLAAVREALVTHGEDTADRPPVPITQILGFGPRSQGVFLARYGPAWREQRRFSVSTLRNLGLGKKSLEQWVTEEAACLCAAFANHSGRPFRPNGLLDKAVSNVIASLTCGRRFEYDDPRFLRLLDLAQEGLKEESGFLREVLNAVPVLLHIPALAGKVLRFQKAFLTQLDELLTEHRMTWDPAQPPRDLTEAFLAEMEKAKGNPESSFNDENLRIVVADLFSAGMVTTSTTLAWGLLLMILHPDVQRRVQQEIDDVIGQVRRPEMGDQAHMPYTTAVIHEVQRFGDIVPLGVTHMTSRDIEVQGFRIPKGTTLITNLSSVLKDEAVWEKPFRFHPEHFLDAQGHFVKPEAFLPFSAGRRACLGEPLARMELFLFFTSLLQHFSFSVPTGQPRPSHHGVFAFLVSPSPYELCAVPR
# Chain of Cytochrome P450 2C9 (Homo sapiens) (P11712 whole entry, looked up): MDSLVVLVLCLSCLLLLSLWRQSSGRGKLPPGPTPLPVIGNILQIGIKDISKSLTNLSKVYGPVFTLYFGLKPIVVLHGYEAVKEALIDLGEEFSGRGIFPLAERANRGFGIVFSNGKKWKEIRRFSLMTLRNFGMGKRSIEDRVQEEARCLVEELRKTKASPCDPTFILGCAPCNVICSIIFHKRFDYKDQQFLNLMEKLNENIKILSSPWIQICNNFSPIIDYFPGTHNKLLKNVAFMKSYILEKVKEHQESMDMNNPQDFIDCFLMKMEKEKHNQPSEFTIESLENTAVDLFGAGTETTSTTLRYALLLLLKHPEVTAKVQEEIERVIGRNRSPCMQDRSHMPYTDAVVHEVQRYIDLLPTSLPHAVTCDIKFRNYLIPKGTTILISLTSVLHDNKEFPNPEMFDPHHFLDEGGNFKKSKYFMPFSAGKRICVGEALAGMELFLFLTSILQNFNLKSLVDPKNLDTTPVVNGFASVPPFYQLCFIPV
Structure (SMILES),Potency [1],Potency [2],Potency [3],Potency [4],Potency [5],Potency (Papain (Carica papaya))
NC(=NCCCCCCN=C(N)/N=C(\N)Nc1ccc(Cl)cc1)/N=C(\N)Nc1ccc(Cl)cc1,inactive,2.45 µM (active),24.5 µM (active),2.99 µM (active) and 3.65 µM (active),5.96 µM (active) and 3.65 µM (active),–
CCCn1c(=O)[nH]c(=O)c2[nH]cnc21,inactive,–,–,–,–,inactive
Nc1ccc(C(=O)Nc2ccccc2N)cc1,inactive,inactive,inactive,9.44 µM (active),8.41 µM (active),–
COCc1c(C(C)C)nc(C(C)C)c(/C=C/[C@@H](O)C[C@@H](O)CC(=O)O)c1-c1ccc(F)cc1,inactive,inactive,–,0.335 µM (active),0.211 µM (active),–
CCN(CC)CCOc1ccc(C(O)(Cc2ccc(Cl)cc2)c2ccc(C)cc2)cc1 (centres undefined),inactive,0.617 µM (active),–,5.31 µM (active),2.66 µM (active),–
COc1ccc(/C=C/C(=O)c2ccc(OC)cc2OC)cc1,inactive,–,4.36 µM (active),11.9 µM (active),10.6 µM (active),–
